According to ChEMBL document CHEMBL3433997, “St. Jude Leishmania screening dataset” (2016):

How the values were obtained:
Format in all cases: functional
[1] = biological target: Solute carrier family 2, facilitated glucose transporter member 1 (Homo sapiens) (UniProt P11166); experiment: ST_JUDE_LEISH: Cytotoxicity at 2uM final concentration against transgenic Leishmania Mexicana promastigotes LmGLUT1 that are glucose transport deficient and complemented with the human glucose transporter GLUT1. Activity is measured by DNA content using SYBR green in vitro
Solute carrier family 2, facilitated glucose transporter member 1 (Homo sapiens), sequence (P11166 whole entry): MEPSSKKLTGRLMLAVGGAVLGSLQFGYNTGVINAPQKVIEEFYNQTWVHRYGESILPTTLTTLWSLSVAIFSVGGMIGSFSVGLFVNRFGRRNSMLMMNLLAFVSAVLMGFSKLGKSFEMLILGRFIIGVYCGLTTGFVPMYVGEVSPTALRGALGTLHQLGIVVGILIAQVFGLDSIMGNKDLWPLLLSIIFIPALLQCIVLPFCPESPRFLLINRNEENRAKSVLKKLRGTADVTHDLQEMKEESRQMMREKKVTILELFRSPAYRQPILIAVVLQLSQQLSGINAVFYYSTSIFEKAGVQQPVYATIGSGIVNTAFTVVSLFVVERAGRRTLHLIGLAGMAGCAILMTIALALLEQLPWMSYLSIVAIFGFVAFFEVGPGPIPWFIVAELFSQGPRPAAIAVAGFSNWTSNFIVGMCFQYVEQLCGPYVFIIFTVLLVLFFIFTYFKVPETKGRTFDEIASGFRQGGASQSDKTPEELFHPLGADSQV

[2] = biological target: Hexose transporter 1 (Plasmodium falciparum) (UniProt O97467); experiment: ST_JUDE_LEISH: Cytotoxicity at 2uM final concentration against transgenic Leishmania Mexicana promastigotes LmPfHT that are glucose transport deficient and complemented with the Plasmodium falciparum hexose transporter. Activity is measured by DNA content using SYBR green in vitro
[3] = biological target: Glucose transporter (Leishmania mexicana) (UniProt O61059); experiment: ST_JUDE_LEISH: Cytotoxicity at 2uM final concentration against transgenic Leishmania Mexicana promastigotes LmGT2 that are glucose transport deficient and complemented with the L. Mexicana glucose transporter 2. Activity is measured by DNA content using SYBR green in vitro

SMILES	inhibition [1]	inhibition [2]	inhibition [3]
Cc1cccc(CC(=N)NCCCCCCNC(=N)Cc2cccc(C)c2)c1	0.27%	0.31%	-2.06%
CN(C)CCOc1ccc(/C(=C(/CCCn2ccnc2)c2ccccc2)c2ccc(O)cc2)cc1	4.25%	6.01%	5.69%
CC(CNc1nc(NCC(c2ccccc2)c2ccccc2)c2nc[nH]c2n1)c1ccccc1 (stereo not drawn)	3.92%	5%	3.73%
Cc1cc2c3c(N)nc(N)nc3ccc2n1C(C)C	75.6%	79.8%	67.2%
Cc1cc(C(=O)Nc2ccc3c(c2)CCN3C2CCN(Cc3csc4ccccc34)C2)no1 (stereo not drawn)	0.87%	-2.02%	1.87%
S=C(NCCN1CCOCC1)Nc1ccccc1	-1.94%	0.47%	0.17%
Cc1cc(C2CCN(CCCCNC(=O)c3ccc(-c4ccc(C#N)cc4)cc3)CC2)c(C)cc1O	4.77%	3.77%	4.8%
O=S(=O)(NC1CCN(c2ccnc3cc(Cl)ccc23)C1)c1ccc(C(F)(F)F)cc1 (stereo not drawn)	1.91%	1.67%	0.45%
Cc1ccc2c(=NN=Cc3ccc(Cl)cc3)cc(C)[nH]c2c1	4.64%	4.7%	2.66%
O=C(N[C@@H](Cc1ccccc1)C(=O)NC1CCCCC1)c1ccc(O)c(-c2ccc(Cl)c(Cl)c2)c1	-0.99%	0.22%	-0.73%
O=C(/C=C/c1ccc(Cl)c(Cl)c1)NCCCCCN1CCC(NC(=S)Nc2ccc(Cl)cc2)CC1	9.42%	8.02%	6.39%
O=C(NCCNc1ccnc(Nc2ccc(F)cc2)n1)Nc1ccc2c(c1)OCO2	1.78%	0.82%	0.6%
O=S(=O)(NC1CCN(c2ccnc3cc(Cl)ccc23)C1)c1ccc(F)cc1 (stereo not drawn)	0.47%	1.68%	1.83%
Cc1cccc(-c2ccc(NC(=O)C3CCN(Cc4cccc(O)c4)CC3)cc2)c1	0.07%	1.99%	-0.58%
CC[C@H](NC(=O)c1c(CN2CCC(N3CCCCC3)CC2)c(-c2ccccc2)nc2cc(O)ccc12)c1ccccc1	-0.16%	-0.44%	1.08%
c1ccc(CN2CCC(NCc3ccccc3-c3cccc(CNCc4ccc5c(c4)OCO5)c3)CC2)cc1	-2.53%	-0.36%	0.7%
O=C(NC1CCCCC1)N(Cc1cccc(-c2ccc(CNC3CCCC3)cc2)c1)C1CCN(Cc2ccccc2)CC1	16%	14.6%	9.9%
OCCN1CCN(Cc2ccc(-c3cccc(-c4nc5ccccc5[nH]4)c3)cc2)CC1	-1.4%	-2.88%	-1.5%

SMILES	inhibition [1]	inhibition [2]	inhibition [3]
O=C(Cc1cccc(O)c1)Nc1ccc(-c2cccc(-c3nc4cc(C(F)(F)F)ccc4[nH]3)c2)cc1	-0.18%	1.54%	0.62%
NC1=NC(c2ccccc2)(c2ccccc2)C(=O)N1CCCCc1ccccc1	-0.67%	0.44%	-1.44%
CC(Cc1ccc(NS(=O)(=O)c2ccc(CC(C)NCCc3cccc(Cl)c3)cc2)cc1)NCCc1cccc(Cl)c1 (stereo not drawn)	0.89%	9.69%	7.25%
CC1(C)CC(NC(=O)NC2CCN(Cc3ccccc3)CC2)CC(C)(CNC(=O)NC2CCN(Cc3ccccc3)CC2)C1 (stereo not drawn)	5.31%	5.93%	1.3%
Cc1cc(C(=O)Nc2ccc(-c3nc4ccccc4[nH]3)cc2)ccc1[N+](=O)[O-]	3.49%	1.97%	-1.54%
OC(COc1ccccc1-c1nc2ccccc2o1)CN1CCCN(CCc2ccccc2)CC1 (stereo not drawn)	-0.28%	-1.19%	-0.36%
O=S(=O)(c1ccc(NC(S)=NN=Cc2ccccn2)cc1)N1CCCCC1	3.4%	6.75%	5.11%
O=C(Cc1cccc2ccccc12)NC1CCN(c2ccnc3cc(Cl)ccc23)C1 (stereo not drawn)	-2.29%	-1.67%	-0.88%
O=C(NCCCN1CCOCC1)c1csc(Nc2ccc(Cl)c(Cl)c2)n1	0.69%	0.58%	0.12%
COc1ccc2c(N/N=C/c3ccc([N+](=O)[O-])cc3)ccnc2c1	6.14%	4.33%	2.7%
CCC(C)c1ccc(NC(=O)Nc2ccnc3ccccc23)cc1 (stereo not drawn)	2.93%	6.23%	2.25%
Cc1cc(C2CCN(CCCCNC(=O)c3ccc(-c4ccc(C#N)cc4)cc3)CC2)c(C)cc1OCCO	10%	12.3%	9.78%
CCOc1cc(C(=O)NCCCN2CCN(c3cccc(Cl)c3)CC2)ccc1-c1nc2cc(Cl)c(F)cc2[nH]1	-0.54%	-0.11%	-0.18%
CC(=O)/N=C1\N=C(NC(C)=O)NC(C)(C)N1OCCCOc1ccc(Cl)c(Cl)c1	1.53%	1.27%	1.47%
Oc1c(Cl)cc(-c2ccccc2)cc1CNC1CCCCC1	2.63%	1.84%	0.52%
COc1ccc2cc(C=NNc3nc4ccccc4[nH]3)c(Cl)nc2c1	-0.3%	0.04%	1.79%
COc1ccccc1C1CCN(C2CCC(NC(=O)/C=C/c3cc(F)cc(F)c3)CC2)CC1 (stereo not drawn)	-1.84%	-1.17%	-2.6%
COc1ccc(-c2ccc(NC(=O)c3ccc(C#N)cc3)cc2)cc1CN1CCCN(C)CC1	3.03%	3.17%	-0.21%
